Each structure is given as a SMILES string. The whole screen tested about 290,000 compounds, of which about 800 (0.28%) were called active.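 The calls were made as follows: active = fall in fluorescence gain of 50% or more versus controls, with final raw signal at or below 3038400; inconclusive = same 50% fall but final raw signal above 3038400; inactive = fall in fluorescence gain under 50%.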 Only a selection was taken, and actives are over-represented in it overall.

Chain of CAAX prenyl protease 2 (Saccharomyces cerevisiae (strain ATCC 204508 / S288c)) (Q03530 whole entry, looked up): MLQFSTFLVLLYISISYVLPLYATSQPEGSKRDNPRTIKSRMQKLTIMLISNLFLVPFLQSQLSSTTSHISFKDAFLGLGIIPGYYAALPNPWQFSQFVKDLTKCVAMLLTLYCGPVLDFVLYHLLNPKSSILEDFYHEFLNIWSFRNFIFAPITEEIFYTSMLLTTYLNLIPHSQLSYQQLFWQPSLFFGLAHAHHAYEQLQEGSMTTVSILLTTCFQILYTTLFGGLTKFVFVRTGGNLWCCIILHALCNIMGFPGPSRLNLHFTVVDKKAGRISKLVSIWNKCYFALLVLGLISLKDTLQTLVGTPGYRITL

This experiment has as its target CAAX prenyl protease 2 (Saccharomyces cerevisiae (strain ATCC 204508 / S288c)) (UniProt Q03530). The experiment in a line: blockers of Rce1 CaaX peptide cleavage – biochemical, fluorescence, cell-free homogeneous, primary screen (AID 2563). The following applies: yeast membranes, quenched prenylated peptide cleavage fluorescence.
Take `COc1cc(Cn2c(N)c(C(=O)NCc3ccco3)c3nc4ccccc4nc32)cc(OC)c1OC`: the result was active. For the compound `CCOC(=O)c1c(N)n(CCN2CCOCC2)c2nc3ccccc3nc12`, the result was inactive.

With `CCOC(=O)c1c(N)n(Cc2ccccc2)c2nc3ccccc3nc12`, the call was inactive. Consider `COC(=O)C1=C(c2cc3ccccc3s2)C[C@@H]2CC[C@H]1N2C(=O)NCCO`, for which the outcome was inactive. As for `Cc1cc(N2C(=O)C3CCCN3C2c2ccc(Cl)c(Cl)c2)no1` (stereo not given), the call was inactive.

These data come from PubChem BioAssay AID2563 (Broad Institute, 2010).
